This is part of a sample that, as a whole, favours compounds with a hit. Of some 79,000 tested, about 15% had one in any assay. Unmarked numbers belong to inactive results. The source made the active and inactive calls. Cut-off read from the data, not from the text of the source: active = growth inhibition above about 70%; inactive = the rest.
Key:
[1] = NCI Yeast Anticancer Drug Screen. Data for the rad50 strain (AID 155);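 note: 0% = growth of vehicle-only cultures of the same strain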; conditions: S. cerevisiae rad50 strain growth inhibition, stronger effect = higher value
How it was run: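 Yeast carrying a defined DNA repair defect were exposed to test compounds, and growth was compared with vehicle-treated controls to give percent inhibition.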

[2] = NCI Yeast Anticancer Drug Screen. Data for the mec2-1 strain (AID 157); conditions: S. cerevisiae mec2-1 strain, stronger effect = higher value
How it was run: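 Readout is yeast growth inhibition, normalised to vehicle-treated controls, in the mec2-1 strain exposed to compound.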

[3] = NCI Yeast Anticancer Drug Screen. Data for the sgs1 mgt1 strain (AID 161);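 note: 0% = growth of cultures given vehicle only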; conditions: S. cerevisiae sgs1 mgt1 strain, stronger effect = higher value
How it was run: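 Percent growth inhibition was derived by comparing compound-exposed mutant yeast with vehicle-exposed cultures. The strain carries alterations in DNA damage repair.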

[4] = NCI Yeast Anticancer Drug Screen. Data for the cln2 rad14 strain (AID 165);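 note: 0% = growth equal to vehicle treated cultures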; conditions: S. cerevisiae cln2 rad14 strain, stronger effect = higher value
How it was run: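 Relative to vehicle controls, growth inhibition of compound-treated cln2 rad14 yeast was recorded.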

[5] = NCI Yeast Anticancer Drug Screen. Data for the bub3 strain (AID 167); conditions: S. cerevisiae bub3 mutant strain, stronger effect = higher value
How it was run: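 Compounds were applied to a genetically altered yeast strain carrying a cell-cycle control defect. Growth inhibition was scored against vehicle-treated controls.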

[6] = NCI Yeast Anticancer Drug Screen. Data for the mlh1 rad18 strain (AID 175); conditions: S. cerevisiae mlh1 rad18 strain growth inhibition, stronger effect = higher value
How it was run: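 Test agents were incubated with a yeast strain of defined genotype (DNA damage repair defect). Inhibition of growth was derived by comparison with vehicle-exposed cultures.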

[7] = at 5.0 µM (retest, dose inferred, filed as 0.5)
[8] = at 50.0 µM (retest, dose inferred, filed as 5.0)

| Compound | growth inhibition [1, 7] | growth inhibition [1, 8] | growth inhibition ([1]; at 50.0 µM) | growth inhibition [2, 7] | growth inhibition [2, 8] | growth inhibition ([2]; at 50.0 µM) | growth inhibition [3, 7] | growth inhibition [3, 8] | growth inhibition ([3]; at 50.0 µM) | growth inhibition [4, 7] | growth inhibition [4, 8] | growth inhibition ([4]; at 50.0 µM) | growth inhibition [5, 7] | growth inhibition [5, 8] | growth inhibition ([5]; at 50.0 µM) | growth inhibition [6, 7] | growth inhibition [6, 8] | growth inhibition ([6]; at 50.0 µM) |
| --- | --- | --- | --- | --- | --- | --- | --- | --- | --- | --- | --- | --- | --- | --- | --- | --- | --- | --- |
| Brc1ccc(C2SCc3nc4ccccc4n32)cc1 (stereo not given) | 2% | 89% (active) | 74.5% (active) | 7% | 51% | 24.8% | 12% | 57% | 96.1% (active) | -10% | 37% | 56.6% | -2% | 88% (active) | 92.3% (active) | -2% | 54% | 78.7% (active) |
| Nc1c(-c2c(Cl)cccc2Cl)[n+]([O-])c2ccccc2[n+]1[O-] | 26% | 99% (active) | 75% (active) | 29% | 99% (active) | 38.9% | 44% | 100% (active) | 74.7% (active) | 28% | 99% (active) | 69.3% | 45% | 99% (active) | 66.8% | 72% (active) | 99% (active) | 88.8% (active) |
| O=C(/C=C/c1ccccc1)C1(c2ccccc2)CC1 | -125% | -56% | 79.8% (active) | -51% | -42% | 60.9% | -53% | -2% | 68.9% | -55% | -34% | -21.4% | -58% | 39% | 44.5% | -115% | -93% | 66.5% |
| O=C(O)Cc1ccccc1CCc1ccccc1Cl | -26% | 74% (active) | 85.2% (active) | -11% | 72% (active) | 82.5% (active) | -19% | 71% (active) | 83.5% (active) | -2% | 74% (active) | 87.1% (active) | 2% | 83% (active) | 77.1% (active) | -19% | 83% (active) | 81.3% (active) |
| O=C1c2ccccc2NC(=O)C2C1C(c1ccccc1)CC2(O)c1ccccc1 (stereo not given) | 7% | 87% (active) | 62.5% | 7% | 88% (active) | 73.8% (active) | 16% | 70% (active) | 72% (active) | -14% | 51% | 68% | -27% | 75% (active) | 69.5% | 21% | 86% (active) | 32.5% |
| Clc1ccc(/C=C\c2ccncc2)cc1 | 3% | 58% | 48.2% | 4% | 51% | 44.9% | 4% | 59% | 29.1% | 1% | 7% | 29.7% | 4% | 39% | 30% | -1% | 32% | 62% |
| COc1ccc(OC)c2c(C(=O)O)c(C(C)c3ccccc3)ccc12 (stereo not given) | -1% | 70% (active) | 85.8% (active) | 3% | 73% (active) | 91.2% (active) | 2% | 64% | 91.2% (active) | 1% | 74% (active) | 96.2% (active) | -6% | 65% | 81.7% (active) | 3% | 75% (active) | 92.3% (active) |
| CN1C(=O)C2N(C(=O)C1(C)S)c1ccccc1C2(C)C (stereo not given) | -5% | 37% | 47.7% | -4% | 29% | 32.5% | -3% | 41% | 15.7% | -14% | 49% | -17.6% | -4% | 25% | 10.3% | -1% | 32% | 24.8% |
| O=C(Cl)c1cc(-c2ccc(Cl)cc2)nc2c(Cl)cccc12 | 6% | 98% (active) | 72.5% (active) | 11% | 99% (active) | 61.2% | 5% | 99% (active) | 84.8% (active) | 3% | 99% (active) | 42.4% | 4% | 99% (active) | 74.2% (active) | 9% | 99% (active) | 87.2% (active) |
| COc1ccc(C(=O)CC2(O)C(=O)N(C)c3c(Cl)cc(Cl)cc32)cc1 (stereo not given) | -1% | 61% | 67.6% | 3% | 56% | 67.3% | 4% | 63% | 61.2% | -2% | 66% | 62% | -2% | 65% | 69% | -2% | 64% | 87.2% (active) |
| CCN(CC)CC(C)(C)C(=O)/C=C/c1ccc(Cl)c(Cl)c1 | 6% | 98% (active) | 97.9% (active) | 9% | 98% (active) | 99.2% (active) | 18% | 94% (active) | 98% (active) | 4% | 97% (active) | 89.2% (active) | 1% | 98% (active) | 98.8% (active) | 8% | 97% (active) | 99% (active) |
| Cn1cc(NC(=O)c2cc(NC(=O)CCCCCCCC(=O)Nc3cc(C(=O)Nc4cc(C(=O)NCCC(=N)N)n(C)c4)n(C)c3)cn2C)cc1C(=O)NCCC(=N)N | 82% (active) | 96% (active) | 86.8% (active) | 84% (active) | 98% (active) | 89.8% (active) | 73% (active) | 98% (active) | 90.2% (active) | 28% | 91% (active) | 82% (active) | 88% (active) | 98% (active) | 88.2% (active) | 85% (active) | 98% (active) | 88.8% (active) |
| CCOc1ccccc1-c1nc2c(s1)C(=O)c1ccccc1C2=O | 87% (active) | 98% (active) | 90% (active) | 100% (active) | 99% (active) | 91.4% (active) | 85% (active) | 98% (active) | 92% (active) | 52% | 98% (active) | 89.9% (active) | 98% (active) | 98% (active) | 92.3% (active) | 94% (active) | 98% (active) | 91.8% (active) |
| O=C1CCC(=O)c2c1c(O)c1ccncc1c2O | 18% | 99% (active) | 98.1% (active) | 26% | 99% (active) | 99.3% (active) | 31% | 99% (active) | 99.2% (active) | 11% | 99% (active) | 98.5% (active) | 16% | 99% (active) | 99.2% (active) | 41% | 99% (active) | 99% (active) |
| O=C1NC(=O)N(c2ccc(Cl)c(Cl)c2)C1=O | -1% | 8% | 71.2% (active) | 1% | 8% | 36.5% | 0% | 7% | 41.5% | -4% | 5% | 24.8% | -5% | -1% | 44.5% | -4% | 4% | 27.9% |
| O=C1NC(=O)/C(=C/C=C/c2ccccc2)S1 | 19% | 91% (active) | 40.9% | 13% | 73% (active) | 25.9% | 25% | 98% (active) | 47.8% | 27% | 63% | 77.4% (active) | 61% | 99% (active) | 48.1% | 26% | 94% (active) | 90.2% (active) |
| COc1ccccc1OC(=O)Oc1ccccc1OC | -1% | 19% | 36.6% | -3% | -3% | -11.1% | -1% | 12% | 9.45% | 4% | 4% | -37.4% | 1% | 9% | 57.8% | -4% | -5% | 50% |
| COC(=O)c1cc(C)c2sc3ccccc3c2c1C | -13% | 29% | 73.1% (active) | -8% | 23% | 5.3% | -7% | 51% | 75.2% (active) | -8% | 16% | -24.1% | -21% | 21% | 31.4% | -3% | 38% | 61.5% |
| CN(C)c1ccc(/C=N/N=C(\C#N)[S][Sn]([Cl])([c]2ccccc2)[c]2ccccc2)cc1 | 98% (active) | 95% (active) | 97.5% (active) | 98% (active) | 96% (active) | 97.3% (active) | 98% (active) | 96% (active) | 97.5% (active) | 98% (active) | 89% (active) | 95% (active) | 98% (active) | 95% (active) | 97% (active) | 97% (active) | 96% (active) | 97.2% (active) |
| O=c1[nH]c(=S)[nH]c(-c2ccccc2)c1Cc1c(O)ccc2ccccc12 | -15% | 74% (active) | 88.7% (active) | 32% | 40% | 89.6% (active) | -10% | 65% | 84.3% (active) | -17% | 41% | 75.2% (active) | -15% | 57% | 80.8% (active) | -4% | 60% | 79.7% (active) |
| O=C1NC(=O)N(c2ccc([N+](=O)[O-])cc2)C1=O | 9% | 3% | -0.3% | 8% | 2% | 1.1% | 3% | 6% | -2.95% | 9% | 5% | 18.1% | 6% | 5% | -4.4% | 0% | 7% | 10.2% |
| Cc1cc(I)cc(I)c1O | 8% | 55% | 75.5% (active) | 2% | 34% | 80.7% (active) | 7% | 33% | 55.3% | 4% | 4% | -7.85% | 1% | 33% | 67.3% | 10% | 62% | 86.3% (active) |
| CC1CC[N-]CC1.CC1CC[N-]CC1.CC1CC[N-]CC1.CC1CC[N-]CC1.CS(C)=O.CS(C)=O.[Cl-].[Cl-].[Cl-].[Cl-].[Pt+4].[Rh+3] | 65% | 96% (active) | 95.5% (active) | 58% | 98% (active) | 96.8% (active) | 66% | 98% (active) | 96.3% (active) | 44% | 97% (active) | 89.3% (active) | 52% | 96% (active) | 97.9% (active) | 69% | 97% (active) | 97% (active) |
| O=C1OCc2cccc3cccc1c23 | 7% | 84% (active) | 88.5% (active) | 9% | 43% | 38.6% | 4% | 29% | 70.3% (active) | 8% | 38% | 36.5% | 11% | 69% | 27.8% | 5% | 36% | 62% |
| O=[N+]([O-])/C(C(Cl)=C(Cl)Cl)=C(/Nc1ccccc1)Sc1ccccc1 | 62% | 99% (active) | 17.1% | 41% | 99% (active) | 70.2% (active) | 64% | 99% (active) | 66.5% | 49% | 99% (active) | 23.8% | 51% | 99% (active) | 64.2% | 78% (active) | 99% (active) | 84.8% (active) |
